Hit rate of the full screen: of about 310,000 compounds, about 14,000 (4.5%) showed an effect of 50% or more. The effect is printed as a negative number. What follows is part of a selection rich in strong results, with near analogues and random picks from the rest.
molecular target: human ether-à-go-go-related gene (hERG) potassium channel (human, UniProt Q12809); assay: primary screen, population patch clamp on CHO cells stably expressing hERG; higher = less effect of the substance
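Note: peak tail current of the secondary pulse compared with the same well before compound.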

Sequence of human ether-à-go-go-related gene (hERG) potassium channel (Q12809 whole entry, looked up): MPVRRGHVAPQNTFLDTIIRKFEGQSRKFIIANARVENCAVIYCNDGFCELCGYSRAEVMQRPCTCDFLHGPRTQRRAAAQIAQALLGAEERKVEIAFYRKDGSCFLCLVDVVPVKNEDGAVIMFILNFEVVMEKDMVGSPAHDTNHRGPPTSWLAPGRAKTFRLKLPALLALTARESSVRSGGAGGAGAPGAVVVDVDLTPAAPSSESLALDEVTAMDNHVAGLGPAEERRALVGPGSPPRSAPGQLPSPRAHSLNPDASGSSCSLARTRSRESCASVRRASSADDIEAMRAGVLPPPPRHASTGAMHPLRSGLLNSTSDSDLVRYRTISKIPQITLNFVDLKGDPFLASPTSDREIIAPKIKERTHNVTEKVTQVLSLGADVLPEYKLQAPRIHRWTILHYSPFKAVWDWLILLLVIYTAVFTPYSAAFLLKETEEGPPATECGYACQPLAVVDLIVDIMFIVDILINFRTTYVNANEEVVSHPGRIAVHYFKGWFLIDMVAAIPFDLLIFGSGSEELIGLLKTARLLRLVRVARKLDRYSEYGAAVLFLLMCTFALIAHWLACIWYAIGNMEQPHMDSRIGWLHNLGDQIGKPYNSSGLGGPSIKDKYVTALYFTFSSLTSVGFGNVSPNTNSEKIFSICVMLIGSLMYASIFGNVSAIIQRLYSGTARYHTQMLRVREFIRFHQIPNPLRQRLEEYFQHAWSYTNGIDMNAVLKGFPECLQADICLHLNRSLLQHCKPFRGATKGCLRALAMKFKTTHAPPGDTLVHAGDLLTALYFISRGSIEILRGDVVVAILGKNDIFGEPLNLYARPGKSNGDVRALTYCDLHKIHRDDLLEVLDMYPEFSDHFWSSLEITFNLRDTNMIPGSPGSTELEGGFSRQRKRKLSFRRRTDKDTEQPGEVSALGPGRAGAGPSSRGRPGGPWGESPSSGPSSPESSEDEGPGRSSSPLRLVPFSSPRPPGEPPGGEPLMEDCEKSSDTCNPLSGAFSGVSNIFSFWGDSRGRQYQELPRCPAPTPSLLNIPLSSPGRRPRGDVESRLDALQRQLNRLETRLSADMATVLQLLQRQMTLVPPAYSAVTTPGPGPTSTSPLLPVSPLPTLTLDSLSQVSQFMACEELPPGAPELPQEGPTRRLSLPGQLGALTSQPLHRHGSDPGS

Compared with `CCOc1ccc(S(=O)(=O)NC(Cc2cnc[nH]2)C(=O)O)cc1` (centres unmarked), `CCC(=O)c1ccc(OCC(O)CN2CCN(S(=O)(=O)c3ccc(NC(C)=O)cc3)CC2)cc1` (centres unmarked) is lower in “hERG current change (%, negative = inhibition) at 10uM” value: 18.5% for the first, -20.5% for the second.

Going from `CCN(CC)c1ccc(NC(=O)c2ccc(=O)[nH]c2)cc1S(=O)(=O)Nc1ccc(OC)cc1` to `C=CCOc1ccc(/C=C/C(=O)OC(C)C(=O)Nc2ccc(NC(C)=O)cc2)cc1` (centres unmarked), the “hERG current change (%, negative = inhibition) at 10uM” value rises from -7.22% to 4.6%.

Going from `CCN(CC)CCCC(C)NC(=O)c1cccc(S(=O)(=O)N2CCc3ccccc32)c1.Cl` (centres unmarked) to `CC(C)CCNC(=O)c1cccc(S(=O)(=O)N2CCc3ccccc32)c1`, the “hERG current change (%, negative = inhibition) at 10uM” value rises from -58.5% to 2.44%.

Compared with `CCCNC(=O)c1cc(S(=O)(=O)N2CCc3ccccc32)cn1C`, `CC(C)CCNC(=O)c1cc(S(=O)(=O)N2CCc3ccccc32)cn1C` is higher in “hERG current change (%, negative = inhibition) at 10uM” value: -0.715% for the first, 10.2% for the second.

Compared with `CC(NC(=O)c1cccc(S(=O)(=O)N2CCc3ccccc32)c1)c1ccco1` (centres unmarked), `CCN(CC)CCNC(=O)c1cc(S(=O)(=O)N2CCc3ccccc32)cn1C` is lower in “hERG current change (%, negative = inhibition) at 10uM” value: -48% for the first, -66.1% for the second.

Going from `CCCOc1ccccc1C1CC(=O)NC2=C1C(=O)CCC2` (centres unmarked) to `COc1ccc(NC(=O)CSC2=C(C#N)C(c3ccco3)C3=C(CCCC3=O)N2)c(OC)c1` (centres unmarked), the “hERG current change (%, negative = inhibition) at 10uM” value falls from -1.24% to -33.2%.

First: Cc1nc(CNC(=O)CC2C(=O)NCCN2Cc2ccc(F)cc2)cs1 (centres unmarked)
Second: CCOC(=O)CSCC(=O)N1N=C(c2cccs2)CC1c1ccc(F)cc1 (centres unmarked)
The “hERG current change (%, negative = inhibition) at 10uM” value of the first is higher: 11.9% for the first, -34.1% for the second.

Going from `Cc1cc(C)nc(N(C#N)CN2C(=O)c3ccccc3S2(=O)=O)n1` to `CCn1cc(C(=O)N2CCn3c(nc4ccccc43)C2)c(=O)c2ccc(C)nc21`, the “hERG current change (%, negative = inhibition) at 10uM” value falls from 0.542% to -12.4%.

Compared with `O=C(O)c1ccc(Cl)c(S(=O)(=O)N2CCCCCC2)c1`, `CCC(=O)c1ccc(OCC(O)CN2CCN(S(=O)(=O)N3CCCCC3)CC2)cc1` (centres unmarked) is lower in “hERG current change (%, negative = inhibition) at 10uM” value: -8.34% for the first, -55.1% for the second.

Compared with `C/C(=N\NC(=O)CN(c1ccc(C)cc1)S(C)(=O)=O)c1cccs1`, `Cc1ccc(C2CC(c3cccs3)=NN2C(=O)CSc2nc(=O)n3ccc(C)cc3n2)cc1` (centres unmarked) is lower in “hERG current change (%, negative = inhibition) at 10uM” value: -8.31% for the first, -46.3% for the second.

First: O=C(Nc1cc(Cl)ccc1Oc1ccccc1)c1ccc(F)cc1
Second: CN(CC(=O)Nc1ccc(Cl)cc1)C(=O)CNC(=O)Cc1cccc2ccccc12
The “hERG current change (%, negative = inhibition) at 10uM” value of the first is lower: -14.1% for the first, 20.1% for the second.

Going from `COc1ccc(C2CC(c3cccs3)=NN2C(=O)CSc2nc(=O)n3ccc(C)cc3n2)cc1` (centres unmarked) to `Cc1ccn2c(=O)nc(SCC(=O)N3N=C(c4cccs4)CC3c3ccc(F)cc3)nc2c1` (centres unmarked), the “hERG current change (%, negative = inhibition) at 10uM” value rises from -65.4% to -65%.

Compared with `CCN1CCN(CC(=O)N2N=C(c3cccs3)CC2c2ccc(OC)cc2)C(=O)C1=O` (centres unmarked), `COc1ccc(C2=NN(C(=O)CSc3nc(=O)n4ccc(C)cc4n3)C(c3ccc(C)cc3)C2)cc1` (centres unmarked) is higher in “hERG current change (%, negative = inhibition) at 10uM” value: -8.83% for the first, 5.1% for the second.

Going from `COCCn1c(N)c(C(=O)NCC2CCCO2)c2nc3ccccc3nc21` (centres unmarked) to `CCCCCCn1c(=O)c(C(=O)Nc2nnc(C)s2)c(O)c2ccccc21`, the “hERG current change (%, negative = inhibition) at 10uM” value rises from -7.66% to -1.74%.

Compared with `COc1cccc(CN(C(=O)Cn2nnc(-c3ccccc3F)n2)C(C(=O)NC(C)(C)C)c2ccncc2)c1` (centres unmarked), `O=C(NCCc1ccccc1)c1ccc(CS(=O)(=O)Cc2ccccc2F)o1` is lower in “hERG current change (%, negative = inhibition) at 10uM” value: -18.7% for the first, -19.7% for the second.

First: O=[N+]([O-])c1ccc(N(c2ccccc2)c2ccccc2)cc1
Second: NCC(O)CN(c1ccccc1)c1ccccc1 (centres unmarked)
The “hERG current change (%, negative = inhibition) at 10uM” value of the first is lower: 4.46% for the first, 12% for the second.

First: Cc1nn(-c2cc(N3CCNCC3)ccc2[N+](=O)[O-])c(=O)c2ccccc12
Second: O=c1[nH]c(=O)c2nc3c4ccccc4c4ccccc4c3nc2[nH]1
The “hERG current change (%, negative = inhibition) at 10uM” value of the first is lower: -11.4% for the first, 4.75% for the second.

Going from `CCOc1c(Cl)cc(CNc2ccc(S(N)(=O)=O)cc2)cc1OC` to `COc1ccc(Br)cc1CNc1ccccc1.O=C(O)C(=O)O`, the “hERG current change (%, negative = inhibition) at 10uM” value rises from -3.11% to 9.4%.

Going from `COc1ccc(OCC(O)CN2CC(C)OC(C)C2)cc1.Cl` (centres unmarked) to `CC1CN(CC(O)COc2ccc(C(C)C)cc2)CC(C)O1.Cl` (centres unmarked), the “hERG current change (%, negative = inhibition) at 10uM” value falls from 17.5% to -14.3%.

Going from `CC(C)c1ccc(OCC(O)CN2CCCC2)cc1.Cl` (centres unmarked) to `CCC(=O)c1ccc(OCC(O)CN2CCCCC2)cc1.Cl` (centres unmarked), the “hERG current change (%, negative = inhibition) at 10uM” value falls from -11.1% to -21.8%.

Going from `CN1CCN(CC(O)COc2ccc(Cl)cc2)CC1.Cl` (centres unmarked) to `CN1CCN(CC(O)COC(c2ccc(Cl)cc2)c2ccc(Cl)cc2)CC1.Cl` (centres unmarked), the “hERG current change (%, negative = inhibition) at 10uM” value falls from -12.5% to -69.3%.

Going from `CC1CN(CC(O)COC(c2ccc(Cl)cc2)c2ccc(Cl)cc2)CC(C)O1.Cl` (centres unmarked) to `OC(COC(c1ccc(Cl)cc1)c1ccc(Cl)cc1)CN1CCCC1` (centres unmarked), the “hERG current change (%, negative = inhibition) at 10uM” value falls from -71.9% to -77.4%.

Compared with `CN1CCN(CC(O)COC(c2ccccc2)c2ccccc2)CC1` (centres unmarked), `CN(C)S(=O)(=O)N1CCN(CC(O)COc2ccc(-c3ccccc3)cc2)CC1` (centres unmarked) is lower in “hERG current change (%, negative = inhibition) at 10uM” value: 11.2% for the first, -27.3% for the second.

Compared with `CC1CCCCC1NC(=O)c1nnc(Cc2ccc(Cl)cc2)o1` (centres unmarked), `CCCCN(C)C(=O)C1CCN(Cc2cccnc2)CC1` is higher in “hERG current change (%, negative = inhibition) at 10uM” value: -9.72% for the first, 9.71% for the second.

First: CCOP(=O)(O)c1ccccc1OCCCCCOc1ccccc1P(=O)(O)OCC
Second: CN(CCO)CC(O)CN(c1ccccc1)c1ccccc1.Cl (centres unmarked)
The “hERG current change (%, negative = inhibition) at 10uM” value of the first is higher: 14.5% for the first, -52.1% for the second.

Compared with `COC(=O)C(C)(C(=O)OC)c1ccccc1[N+](=O)[O-]`, `COc1cc(NC(=O)c2c(F)c(F)c(OC)c(F)c2F)ccc1NC(=O)c1cccs1` is higher in “hERG current change (%, negative = inhibition) at 10uM” value: 7.93% for the first, 11.2% for the second.

Compared with `COCCSc1ccccc1C(=O)Nc1nccs1`, `CCOC(=O)Cc1csc(NC(=O)NC2(C(F)(F)F)Oc3ccccc3O2)n1` is higher in “hERG current change (%, negative = inhibition) at 10uM” value: -2.77% for the first, 5.19% for the second.

Going from `O=C(c1ccccc1)c1ccc(OCC(O)CN2CCOCC2)cc1` (centres unmarked) to `CN(C)S(=O)(=O)N1CCN(CC(O)COc2ccc(C(=O)c3ccccc3)cc2)CC1` (centres unmarked), the “hERG current change (%, negative = inhibition) at 10uM” value falls from -10.8% to -70.2%.

Going from `CN(C)S(=O)(=O)N1CCN(CC(O)COc2ccc3cc(Br)ccc3c2)CC1` (centres unmarked) to `O=S(=O)(N1CCCCC1)N1CCN(CC(O)COc2ccc3cc(Br)ccc3c2)CC1` (centres unmarked), the “hERG current change (%, negative = inhibition) at 10uM” value rises from -25.6% to 7.33%.

Compared with `O=C(c1ccccc1)c1ccc(OCC(O)CN2CCN(S(=O)(=O)N3CCCCC3)CC2)cc1` (centres unmarked), `O=C(C1CCCN(CCCc2ccccc2)C1)N1CCCCCC1.O=C(O)C(=O)O` (centres unmarked) is higher in “hERG current change (%, negative = inhibition) at 10uM” value: -73.5% for the first, -46.2% for the second.

First: CCOc1ccc(N2C(=O)CN=C2Nc2ccccc2F)cc1
Second: Fc1ccccc1Nc1nc(NCc2ccco2)nc(N2CCOCC2)n1
The “hERG current change (%, negative = inhibition) at 10uM” value of the first is higher: 5.08% for the first, -15.8% for the second.

First: CN=C1C=C/C(=N/N=c2\ccn(O)cc2C)C=C1C
Second: Cc1ccc(C(C)C)c(Oc2nnnn2-c2ccccc2)c1
The “hERG current change (%, negative = inhibition) at 10uM” value of the first is lower: -32.6% for the first, 14.2% for the second.

Compared with `COC(=O)C1=C(C)N=C2SCCC(=O)N2C1c1cccs1` (centres unmarked), `CCCOc1cccc(C2C(C(=O)c3ccc(C)o3)=C(O)C(=O)N2c2nc(C)c(C(C)=O)s2)c1` (centres unmarked) is lower in “hERG current change (%, negative = inhibition) at 10uM” value: 10.4% for the first, 9.66% for the second.

First: O=C(O)C(=O)O.c1ccc(CNC23CC4CC(CC(C4)C2)C3)nc1
Second: CCCCN(C)C(=O)C1CCN(Cc2ccccn2)CC1.O=C(O)C(=O)O
The “hERG current change (%, negative = inhibition) at 10uM” value of the first is higher: 15.3% for the first, -4.27% for the second.

Going from `CCCCN(Cc1ccccc1)C(=O)C1CCN(Cc2sccc2C)CC1.O=C(O)C(=O)O` to `CCN(Cc1ccccc1)C(=O)C1CCN(Cc2sccc2C)CC1.O=C(O)C(=O)O`, the “hERG current change (%, negative = inhibition) at 10uM” value rises from -68.3% to -44.3%.

Going from `CCC(C)NC(=O)C1CCN(CCCc2ccccc2)CC1.O=C(O)C(=O)O` (centres unmarked) to `CCCCN(C)C(=O)C1CCN(CCCc2ccccc2)CC1.O=C(O)C(=O)O`, the “hERG current change (%, negative = inhibition) at 10uM” value falls from -1.26% to -73.4%.

First: O=C(C1CCN(CCCc2ccccc2)CC1)N(CCc1ccccc1)Cc1ccccc1.O=C(O)C(=O)O
Second: O=C(C1CCN(CC2CC=CCC2)CC1)N(CCc1ccccc1)Cc1ccccc1 (centres unmarked)
The “hERG current change (%, negative = inhibition) at 10uM” value of the first is lower: -75% for the first, -72% for the second.

First: CCN(Cc1ccccc1)C(=O)C1CCN(CC2CC=CCC2)CC1.O=C(O)C(=O)O (centres unmarked)
Second: CCN(CC)C(=O)C1CCN(CC2CC=CCC2)CC1 (centres unmarked)
The “hERG current change (%, negative = inhibition) at 10uM” value of the first is lower: -46.9% for the first, -0.0716% for the second.

Compared with `CC1CCCN(C(=O)C2CCN(CCCc3ccccc3)CC2)C1.O=C(O)C(=O)O` (centres unmarked), `CC1CCN(C(=O)C2CCN(CCCc3ccccc3)CC2)CC1.O=C(O)C(=O)O` is lower in “hERG current change (%, negative = inhibition) at 10uM” value: -47.5% for the first, -62.3% for the second.

Compared with `CCN(CC)C(=O)C1CCCN(Cc2sccc2C)C1` (centres unmarked), `CC(=O)N1CCC(N(CCCOC(C)C)S(=O)(=O)c2ccc([N+](=O)[O-])cc2)CC1` is lower in “hERG current change (%, negative = inhibition) at 10uM” value: 11.6% for the first, -35.3% for the second.

First: O=C(C1CC1)N(CCN(Cc1ccccc1)C(=O)C1CC1)Cc1ccccc1
Second: Cl.OCCN(CCO)CC(O)CN(c1ccccc1)c1ccccc1 (centres unmarked)
The “hERG current change (%, negative = inhibition) at 10uM” value of the first is lower: -28.9% for the first, -14.6% for the second.

Compared with `COc1ccc(C(=S)N2CCCC2)cc1Br`, `CNCC(O)CN(c1ccccc1)c1ccccc1` (centres unmarked) is lower in “hERG current change (%, negative = inhibition) at 10uM” value: -7.39% for the first, -39.8% for the second.

Going from `CN(C)CC(O)CN(c1ccccc1)c1ccccc1` (centres unmarked) to `OCC(O)CN(c1ccccc1)c1ccccc1` (centres unmarked), the “hERG current change (%, negative = inhibition) at 10uM” value rises from -54% to 2.58%.
